Assay [1] is described as follows: qHTS profiling of the MIPE4 collection as inhibitors of Plasmodium falciparum (3D7) proliferation (AID 743344; call rule not given here;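 further: scaled between DMSO vehicle wells and 0.29 µM artemisinin as full inhibition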). The note with it: P. falciparum 3D7 in erythrocytes, SYBR Green DNA fluorescence, 72 h; at 28.5 µM unless noted. In outline: (§1)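 Erythrocytes infected with P. falciparum (0.3% parasitemia, 2.5% hematocrit) incubated with compounds 72 h at 37 C, 5% CO2. Lysis with saponin/Triton buffer containing SYBR Green I, overnight at room temperature in the dark; DNA fluorescence (485/535 nm) normalised to 0.29 uM artemisinin and DMSO.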
For orientation: qHTS replaces the single test concentration by a dilution series.

Assay [2] can be described thus: qHTS profiling of the MIPE4 collection as inhibitors of Plasmodium falciparum (DD2) proliferation (AID 743345; call rule not given here). Conditions: P. falciparum Dd2 in erythrocytes, SYBR Green DNA, 72 h; at 28.5 µM unless noted. In outline:
as §1

A short description of assay [3]: qHTS profiling of the MIPE4 collection as inhibitors of Plasmodium falciparum (DD2) proliferation (Rep 2) (AID 743346; call rule not given here). The note with it: P. falciparum Dd2 in erythrocytes, SYBR Green DNA, 72 h; at 28.5 µM unless noted. In outline:
as §1

Assay [4] in a line: High-throughput drug toxicity screening in the BPDCN cell line Cal-1 (AID 1224825; call rule not given here). The note with it: Cal-1 BPDCN cell viability, qHTS; at 45.8 µM (top of the series) unless noted. The method, boiled down:
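Cal-1 cells, 500 per well in phenol-red-free RPMI with 10% FBS, exposed to compounds for 48 hours at 37C, 5% CO2. Viability read by CellTiter-Glo luminescence; percent activity normalized to DMSO (100%) and 9.2 uM bortezomib final (0%).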

The nature of assay [5]: qHTS assay for measurement of the activity of small molecule inhibitors on Zika virus induced Caspase-3 activity in human iPSC derived neural progenitor cells (hNPCs) (AID 1224857). Further: % of control where 0% means no effect; nearly all actives have a fitted effect of over 65% in size. In outline: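 Cells were plated at 350 per well and grown 16 to 20 hours. Compound pretreatment lasted one hour, after which ZIKV (2 FFU/cell) was added for 6 hours. Percent inhibition was normalized between uninfected and infected controls.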

Assay [6] can be described thus: qHTS Assay for Identifying Gametocytocidal Compounds (AID 743244). Further: potency means the concentration at half of the fitted maximal effect.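 On max response: on the % scale 0 is the no-effect control and ±100 the full control effect; actives lower the fluorescent signal which means gametocytes are killed.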 The note with it: P. falciparum 3D7 stage III-V gametocytes, alamarBlue, 72 h; max response: stronger effect = lower value. In outline: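 3D7 gametocytes, stages III–V, 20,000/well; cpd 72 h, 37 °C/5% CO2; + alamarBlue 24 h; fluor. Ex 525/Em 598.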
Assay [7] is described as follows: qHTS profiling for inhibitors of Plasmodium falciparum (3D7) proliferation (AID 743322; call rule not given here;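 further: infected erythrocytes exposed to compound for 72 h before lysis; 100% = DMSO vehicle wells and 0% = 0.29 µM artemisinin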). Conditions: P. falciparum 3D7 proliferation; at 28.7 µM (top of the series). In outline: as §1
Assay [8] is described as follows: qHTS profiling for inhibitors of Plasmodium falciparum (DD2) proliferation (AID 743323; call rule not given here). The note with it: lower = more inhibition; at 28.7 µM (top of the series). In outline:
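Parasite DNA quantified by SYBR Green fluorescence (ex 485, em 535 nm) after saponin/Triton lysis and overnight dark incubation. Cultures: 0.3% parasitemia, 2.5% hematocrit, 72 h, 37 C; data scaled between DMSO and 0.29 uM artemisinin.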

A short description of assay [9]: qHTS profiling for inhibitors of Plasmodium falciparum (HB3) proliferation (AID 743324).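 Further: 100% = DMSO vehicle wells and 0% = artemisinin-treated control wells.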 Conditions: Plasmodium falciparum HB3 blood-stage proliferation; at 28.7 µM (top of the series). In outline: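 P. falciparum HB3 grown in erythrocytes (0.3% parasitemia, 2.5% hematocrit final) with compound for 72 h at 37 C, 5% CO2. Parasite DNA detected by SYBR Green after saponin/triton lysis overnight; normalized to 0.29 uM artemisinin and DMSO.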

Assay [10] in a line: qHTS profiling of the MIPE4 collection as inhibitors of Plasmodium falciparum (HB3) proliferation (AID 743347; call rule not given here;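 further: plate controls were DMSO vehicle wells for no effect and artemisinin wells for full effect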). The note with it: P. falciparum HB3 in erythrocytes, SYBR Green DNA, 72 h; at 28.5 µM unless noted. The method, boiled down: as §1
The nature of assay [11]: High-throughput drug toxicity screening in the BPDCN cell line Gen2.2 (AID 1224824; call rule not given here;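 further: cells exposed to compounds for 48 h before reading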). The note with it: Gen2.2 BPDCN cells; at 45.8 µM (top of the series) unless noted. In outline: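 CellTiter-Glo luminescence after 48 h compound exposure of Gen2.2 cells; percent activity set with DMSO as 100% and bortezomib (9.2 uM final) as 0%. Cells seeded at 500 per well, RPMI + 10% FBS, 37 °C.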

The nature of assay [12]: qHTS assay for measurement of the activity of small molecule inhibitors on Zika virus induced Caspase-3 activity in human astrocytoma cells (AID 1224859).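 Further: plate controls were ZIKV-infected untreated cells for no effect and uninfected cells for full effect.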 In outline: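 Percent inhibition of virus-induced caspase-3/7 signal is calculated against uninfected and ZIKV-infected control cells. Cells are SNB-19, infected at 2 FFU/cell for 6 h after 1 h compound exposure.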
A short description of assay [13]: qHTS Screen of the MIPE 4.0 Collection Against Ewings Sarcoma (RDES) (AID 1259252). Further: potency means the concentration at half of the fitted maximal effect; nearly all actives have a fitted effect of over 35% in size. The method, boiled down: (§2)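 Viability screen: 48 h incubation at 37C, 95% humidity, 5% CO2 with serially titrated compound, followed by CellTiter-Glo readout.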
Assay [14] can be described thus: qHTS Screen of the MIPE 4.0 Collection Against Ewings Sarcoma (TC71) (AID 1259253). Further: potency means the concentration at half of the fitted maximal effect; nearly all actives have a fitted effect of over 40% in size. The method, boiled down: as §2
Assay [15] is described as follows: qHTS Screen of the MIPE 4.0 Collection Against Ewings Sarcoma (EW8) (AID 1259255). Further: potency means the concentration at half of the fitted maximal effect; nearly all actives have a fitted effect of over 35% in size. In outline: as §2
The target of assay [16] is T1, Hexokinase-4 (Homo sapiens) + Glucokinase regulatory protein (Homo sapiens) (UniProt P35557+Q14397). The assay is described as follows: qHTS assay for inhibitors of recombinant human GCK-GKRP interaction: Diaphorase-coupled assay (AID 743205). The method, boiled down: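 Resorufin fluorescence (525/590 nm), read each minute over 30 min, reports GCK activity coupled via G6PDH and diaphorase. Reaction: 10 nM GST-GCK, 10 nM FLAG-GKRP, 5 mM glucose, 0.4 mM ATP, 0.15 mM NADP+, 0.1 mM resazurin.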
T1 sequence (P35557 whole entry, looked up): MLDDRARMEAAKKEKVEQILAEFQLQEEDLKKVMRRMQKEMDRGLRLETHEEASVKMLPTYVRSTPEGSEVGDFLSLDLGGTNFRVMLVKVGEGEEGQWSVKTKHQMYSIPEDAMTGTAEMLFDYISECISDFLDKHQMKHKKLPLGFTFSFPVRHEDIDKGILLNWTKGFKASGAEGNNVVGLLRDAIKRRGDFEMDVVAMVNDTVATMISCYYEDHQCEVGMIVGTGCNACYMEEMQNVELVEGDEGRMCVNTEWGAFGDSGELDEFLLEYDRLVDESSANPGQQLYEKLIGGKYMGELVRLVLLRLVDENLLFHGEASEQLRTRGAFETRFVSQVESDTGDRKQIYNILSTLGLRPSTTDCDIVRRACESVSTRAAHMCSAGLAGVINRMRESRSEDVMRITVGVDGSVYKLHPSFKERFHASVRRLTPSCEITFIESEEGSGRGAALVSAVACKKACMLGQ
T1 sequence (Q14397 whole entry, looked up): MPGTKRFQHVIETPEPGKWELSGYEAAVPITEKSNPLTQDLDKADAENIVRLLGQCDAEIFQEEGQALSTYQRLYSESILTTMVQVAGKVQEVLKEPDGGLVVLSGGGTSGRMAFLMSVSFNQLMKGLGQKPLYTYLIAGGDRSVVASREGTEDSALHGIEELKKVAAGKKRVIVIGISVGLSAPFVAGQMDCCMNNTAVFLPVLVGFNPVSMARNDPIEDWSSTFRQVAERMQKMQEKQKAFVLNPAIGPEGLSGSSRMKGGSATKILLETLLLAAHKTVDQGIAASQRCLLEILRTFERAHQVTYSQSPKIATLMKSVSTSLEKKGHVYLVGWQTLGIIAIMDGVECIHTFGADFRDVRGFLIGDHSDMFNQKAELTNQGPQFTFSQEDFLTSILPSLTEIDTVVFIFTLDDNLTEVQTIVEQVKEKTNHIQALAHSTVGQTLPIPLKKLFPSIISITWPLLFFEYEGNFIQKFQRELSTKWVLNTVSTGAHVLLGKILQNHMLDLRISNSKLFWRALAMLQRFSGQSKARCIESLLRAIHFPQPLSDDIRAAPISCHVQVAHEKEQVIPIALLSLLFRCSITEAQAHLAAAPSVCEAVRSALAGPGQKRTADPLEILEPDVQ

For assay [17], the target named is T1, Hexokinase-4 (Homo sapiens) + Glucokinase regulatory protein (Homo sapiens). The assay is described as follows: qHTS assay for inhibitors of recombinant human GCK-GKRP interaction: ADP-Glo assay (AID 743206).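 Further: plate controls were DMSO plus enzyme for no effect and no enzyme for full effect.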 In outline:
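GST-GCK and FLAG-GKRP (15 nM each in the dispensed mix, with 2 uM S6P) react with 0.4 mM ATP and 5 mM glucose (final) in Hepes pH 7.6 for 60 min at room temperature. ADP is measured by ADP-Glo luminescence.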

Assay [18] has the same target. Kind of assay: qHTS assay for inhibitors of recombinant human GCK-GKRP interaction: HTRF assay (AID 743207).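 Further: 0% = DMSO with GCK present and -100% = DMSO wells lacking GCK.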 The method, boiled down: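 HTRF read-out (ex 320 nm; 615/665 nm emission) after 60 min RT equilibration of 5 nM GST-GCK, 5 nM FLAG-GKRP, 2 uM S6P, compound and anti-FLAG/anti-GST detection antibodies; signal normalized between DMSO wells with and without GCK.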

A short description of assay [19]: qHTS assay for small molecule agonists of the antioxidant response element (ARE) signaling pathway measured by Nrf2-dependant transcriptional activity - cell viability counter screen (AID 720653; active means well fitted curve in the direction sought with a large enough effect in the repeat runs; an effect the other way counts as inactive or inconclusive; further: on the % scale 0 is the no-effect control and ±100 the full control effect). Conditions: ARE-bla HepG2 viability, CellTiter-Glo ATP luminescence, 16 h; max response: stronger effect = lower value. In outline: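 ARE-bla HepG2 cells treated with compounds for 16 h at 37C; this counter screen measures viability as intracellular ATP by CellTiter-Glo luminescence after 30 min at room temperature.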

The nature of assay [20]: qHTS assay for cell viability of the p53RE-bla HCT-116 cell line (AID 743292). Further: on the % scale 0 is the no-effect control and ±100 the full control effect; nearly all actives have a fitted effect of over 55% in size. In outline: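 Readout: CellTiter-Glo luminescence after 30 min RT. Treatment: compounds in DMSO, 16 h, 37 C. Cells: CellSensor p53RE-bla HCT-116, 4,000/well, preincubated 5 h.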

Each structure is given as a SMILES string. Where “and” joins values, the source holds several entries; their conditions need not be identical. Equal values may be shown once. Records with an inconclusive call do not appear. Calls of active or inactive are those of the source. Unless noted, the call rests on the fitted dose curve; in most records, active means well fitted curve in the direction sought with a large enough effect; inconclusive means small, poorly fitted or top-dose-only effect, or another doubt; inactive means no such curve, though single readings can be large; an effect the other way counts as inactive or inconclusive.

The compound `CC(C)n1nc(-c2ccc3oc(N)nc3c2)c2c(N)ncnc21` registered a parasite growth, % of DMSO control in [1] of 5.01%. The parasite growth remaining, % of DMSO control (lower = more inhibition) in [2] worked out at 9.14%. This compound gave a parasite growth, % of control (lower = inhibition) in assay [3] of 6.88%. Moreover, the viability (% of control) in assay [4] turned out to be 8.31%. Also, the Potency result in assay [5] is “inactive”.
With `CN1C[C@H]2c3ccccc3Oc3ccc(Cl)cc3[C@@H]2C1`, the viability (% of control) in assay [4] turned out to be 73.9%.
`N#Cc1ccc(NC(=O)Nc2ccccc2Br)c2n[nH]nc12`: the max response in assay [6] is 26.2% (inactive). Moreover, in [7], the remaining parasite growth % (stronger effect = lower value) was found to be 66.9%. In [8], this compound showed an activity, percent of control of 69.6%. The remaining proliferation (% of control), lower = more inhibition in assay [9] was determined as 37.3%. Further, in assay [1], the parasite growth, % of DMSO control was 7.67%. The compound also showed a parasite growth remaining, % of DMSO control (lower = more inhibition) in [2] of 65.9%. The parasite growth, % of control (lower = inhibition) in [3] is 21.8%. Further, the growth, % of control in assay [10] is 7.81%. The cell viability, % of control (lower = more cytotoxic) in [11] is 183%. In addition, the viability (% of control) in assay [4] stood at 14.7%.
As for `O=C(N[C@@H](c1ccccc1)[C@@H]1CCCCN1)c1cccc(C(F)(F)F)c1Cl`, the Potency in assay [6] is 18.7 µM (active). For the same compound, the remaining parasite growth % (stronger effect = lower value) in assay [7] amounted to 52.4%. In [8], this compound registered an activity, percent of control of 16.6%. In assay [9], this compound came in with a remaining proliferation (% of control), lower = more inhibition of 29.7%. This compound returned a parasite growth, % of DMSO control in assay [1] of 9.06%. In assay [3], this compound came in with a parasite growth, % of control (lower = inhibition) of 26.8%. In assay [10], the growth, % of control came out at 8.07%. Also, the viability (% of control) in assay [4] worked out at 24.7%. Besides, the Potency result in assay [5] and in assay [12] was “inactive” in each case.
With `CCc1ccc(OCc2ccccc2C(=O)Nc2ccc3nc(C)cc(N)c3c2)cc1`, the remaining parasite growth % (stronger effect = lower value) in assay [7] is -0.867%. This compound had an activity, percent of control in [8] of 0.0556%. For the same compound, in assay [9], the remaining proliferation (% of control), lower = more inhibition amounted to 0.0187%. In addition, the parasite growth, % of DMSO control in assay [1] is 5.35%. The compound also came in with a parasite growth, % of control (lower = inhibition) in assay [3] of 24.8%. The same compound registered a growth, % of control in assay [10] of 10%. This compound also had a viability (% of control) in assay [4] of 4.73%. Besides, the Potency result in [5] is “inactive”. Moreover, the Potency in assay [13] is 9.35 µM (active); in [14], 7.43 µM (active); in assay [15], 7.43 µM (active).
In the case of `CCN(CC)CCNC(=O)c1ccc(N)cc1`, the outcome in assay [16], in assay [17] and in assay [18] was inactive. In [5], the Potency result was “inactive”.
`NC(N)=Nc1nc(CSCC/C(N)=N/S(N)(=O)=O)cs1`: the result in [16], in assay [17] and in [18] was inactive. In addition, the Potency result in [5] and in assay [12] was “inactive” each time.
On to `CCN(CC)C(=O)c1ccc(O)c(OC)c1`, for which the outcome in assay [16], in assay [17] and in assay [18] was inactive.
Take `CC(=O)N[C@@H](CS)C(=O)O`: the max response in assay [19] is 3.38% (inactive); in [6], 4.68% (inactive) and -17% (inactive). For the same compound, the result in [16], in assay [17] and in assay [18] was inactive. In addition, the Potency result in [20] and in assay [12] was “inactive” each time.
In the case of `CCCNC(=O)NS(=O)(=O)c1ccc(Cl)cc1`, the max response was 9.19% (inactive) and -14.5% (inactive) in assay [19]; 10.2% (inactive) and -7.21% (inactive) in assay [6]. For the same compound, the result in assay [16], in [17] and in assay [18] was inactive. In addition, the Potency entry in assay [20], in [5] and in assay [12] was “inactive” in each case.

Values taken from PubChem BioAssay (NCATS).
